Results filed as inconclusive are left out. The source made the active and inactive calls. Unless noted, the call rests on the fitted dose curve; in most records, active means well fitted curve in either direction with a large enough effect (not every such curve was filed as active); inconclusive means small, poorly fitted or top-dose-only effect, or another doubt; inactive means flat fitted curve, though single readings scatter.
Legend:
[1] = target: Lysosomal acid glucosylceramidase (Homo sapiens) (UniProt P04062); experiment: Glucocerebrosidase-p2 (AID 348; in the data active means potency below about 10 µM; further: potency means the concentration at half of the fitted maximal effect); conditions: purified GBA, blue fluorogenic substrate, 40 min
Lysosomal acid glucosylceramidase (Homo sapiens), sequence (P04062 whole entry, looked up): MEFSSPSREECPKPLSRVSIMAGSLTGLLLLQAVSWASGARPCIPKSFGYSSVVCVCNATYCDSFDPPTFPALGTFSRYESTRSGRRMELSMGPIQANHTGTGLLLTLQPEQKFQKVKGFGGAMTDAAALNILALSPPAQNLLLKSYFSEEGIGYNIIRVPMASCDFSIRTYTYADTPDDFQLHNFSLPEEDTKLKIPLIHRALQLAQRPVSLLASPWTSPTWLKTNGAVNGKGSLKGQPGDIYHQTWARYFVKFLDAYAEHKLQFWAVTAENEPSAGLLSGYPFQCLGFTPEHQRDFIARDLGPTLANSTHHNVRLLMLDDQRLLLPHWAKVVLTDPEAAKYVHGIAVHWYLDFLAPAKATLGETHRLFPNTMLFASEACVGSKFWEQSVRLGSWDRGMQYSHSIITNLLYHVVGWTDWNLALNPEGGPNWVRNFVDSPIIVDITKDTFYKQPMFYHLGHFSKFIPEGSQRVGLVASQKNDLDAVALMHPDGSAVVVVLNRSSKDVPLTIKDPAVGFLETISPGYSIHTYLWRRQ
In short: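 Normal human glucocerebrosidase (0.2 nM) with blue fluorogenic substrate (80 uM final) in citrate/phosphate pH 5.9 with 10mM sodium taurocholate, 0.01% tween-20; 40 min RT, NaOH/glycine stop; fluorescence Ex 365/Em 440; AC50 from a titration from 0.6 nM upwards.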

[2] = AP1 Signaling Pathway (AID 357); conditions: ME-180 AP-1-bla reporter, EGF-induced, beta-lactamase ratio, 5 h; at 7.69 µM (top of the series) unless noted;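 further: ME-180 reporter cells stimulated with EGF at its EC50 level; on the % scale 0 is the no-effect control and ±100 the full control effect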
In short: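 Beta-lactamase reporter under AP-1 response element, ME-180 background. Stimulus: EC50 EGF. Compound exposure 5 h, 37 °C. Detection: CCF4, 2.5 h RT, 460/530 nm. Values: AC50 from titration.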

[3] = NFAT Signaling Pathway (AID 444); conditions: Jurkat NFAT-bla M1, carbachol, beta-lactamase ratio, 5 h; at 7.69 µM (top of the series) unless noted;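 further: carbachol stimulus at about its EC50 of 1 µM final; on the % scale 0 is the no-effect control and ±100 the full control effect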
In short: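 Jurkat cells with NFAT-driven β-lactamase reporter and co-expressed M1 receptor, stimulated with carbachol (final 1 uM, ~EC50), compound titration, 5 h at 37 °C. CCF4 loaded 1 h at RT; 460/530 nm ratio gave %activity and AC50.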

[4] = Stat Signaling Pathway (AID 446); conditions: ME-180 (cervical carcinoma) SIE beta-lactamase reporter, IL-6 stimulated, 5 h; at 7.69 µM (top of the series) unless noted;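 further: ME-180 cervical cancer cells given 40 pM IL-6 alongside compound; SIE-controlled beta-lactamase reporter measured as 460/530 nm FRET emission ratio; on the % scale 0 is the no-effect control and ±100 the full control effect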
In short: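 Compound effects on IL-6-induced STAT reporter activity were measured in ME-180 cells. After overnight culture, cells were co-treated with 40 pM IL-6 for 5 hrs before beta-lactamase substrate loading at room temperature.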

[5] = target: Glucocorticoid receptor (Homo sapiens) (UniProt P04150); experiment: GR-GFP Redistribution (AID 450;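 active means compounds whose dose series gives a full or clear partial fitted curve of increased nuclear translocation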; further: potency means the concentration at half of the fitted maximal effect); conditions: U2OS GR-GFP nuclear translocation, laser cytometry, 2 h
Glucocorticoid receptor (Homo sapiens), sequence (P04150 whole entry, looked up, the tested form may be a part): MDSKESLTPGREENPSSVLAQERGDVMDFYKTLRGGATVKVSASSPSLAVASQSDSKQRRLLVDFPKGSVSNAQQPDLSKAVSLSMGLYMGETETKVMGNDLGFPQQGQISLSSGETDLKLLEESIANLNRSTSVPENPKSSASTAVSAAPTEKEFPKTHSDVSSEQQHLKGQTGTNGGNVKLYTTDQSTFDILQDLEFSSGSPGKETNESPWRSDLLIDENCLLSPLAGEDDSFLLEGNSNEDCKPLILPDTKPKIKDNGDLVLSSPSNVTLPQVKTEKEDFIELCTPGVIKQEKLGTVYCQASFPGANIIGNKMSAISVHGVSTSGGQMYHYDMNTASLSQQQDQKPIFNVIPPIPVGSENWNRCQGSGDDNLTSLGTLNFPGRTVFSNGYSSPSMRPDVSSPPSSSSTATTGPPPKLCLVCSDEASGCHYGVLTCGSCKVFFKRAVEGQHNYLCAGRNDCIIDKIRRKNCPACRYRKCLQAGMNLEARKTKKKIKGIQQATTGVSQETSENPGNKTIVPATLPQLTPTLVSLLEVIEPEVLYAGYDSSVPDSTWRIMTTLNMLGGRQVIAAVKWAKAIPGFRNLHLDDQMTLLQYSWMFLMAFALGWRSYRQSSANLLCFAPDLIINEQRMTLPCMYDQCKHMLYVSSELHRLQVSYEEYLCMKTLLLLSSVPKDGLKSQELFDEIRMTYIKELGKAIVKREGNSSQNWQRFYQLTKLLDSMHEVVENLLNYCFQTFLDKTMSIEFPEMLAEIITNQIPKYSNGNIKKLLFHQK

[6] = target: Glucocorticoid receptor (Homo sapiens) (UniProt P04150); experiment: GR-EFC Redistribution (AID 451; calls by dose curve; further: potency means the concentration at half of the fitted maximal effect); conditions: CHO-K1 GR-EFC translocation, beta-gal luminescence, 2 h
In short: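 CHO-K1 cells expressing nuclear EA and GR-ED fragments of b-gal; compounds titrated up to 46 uM final, 2 h at 37 C. GR nuclear translocation read as complemented b-gal luminescence after 1 h RT detection.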

[7] = target: Mitogen-activated protein kinase 10 (Mus musculus) (UniProt Q61831); experiment: JNK3 AlphaScreen Assay (AID 530); conditions: JNK3 lysate, c-Jun phosphorylation; series mostly up to 11.4 µM;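 further: kinase came from lysate of stimulated human HepG2 cells; signal reports phosphorylation of biotinylated GST-cJun 1-79 at Ser73 with 10 µM ATP; on the % scale 0 is the no-effect control and ±100 the full control effect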
In short: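 Activity was read by AlphaScreen after JNK3-containing HepG2 lysate (cytokine pre-activated) phosphorylated biotinylated GST-cJun with 10 uM ATP at room temperature. Phospho-Ser73 cJun antibody with Protein-A acceptor beads provided detection.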

[8] = target: 3',5'-cyclic-AMP phosphodiesterase 4B (Homo sapiens) (UniProt Q07343); experiment: qHTS Assay for Inhibitors of PDE-IV (AID 607; active means well fitted activation curve with a large enough effect in the main read-out, with a control signal flat, not every such curve was filed as active; further: % of control where 0% means no effect); conditions: HEK293 ACTOne CNG channel cells, membrane potential fluorescence; series mostly up to 22.9 µM
3',5'-cyclic-AMP phosphodiesterase 4B (Homo sapiens), sequence (Q07343 whole entry, looked up): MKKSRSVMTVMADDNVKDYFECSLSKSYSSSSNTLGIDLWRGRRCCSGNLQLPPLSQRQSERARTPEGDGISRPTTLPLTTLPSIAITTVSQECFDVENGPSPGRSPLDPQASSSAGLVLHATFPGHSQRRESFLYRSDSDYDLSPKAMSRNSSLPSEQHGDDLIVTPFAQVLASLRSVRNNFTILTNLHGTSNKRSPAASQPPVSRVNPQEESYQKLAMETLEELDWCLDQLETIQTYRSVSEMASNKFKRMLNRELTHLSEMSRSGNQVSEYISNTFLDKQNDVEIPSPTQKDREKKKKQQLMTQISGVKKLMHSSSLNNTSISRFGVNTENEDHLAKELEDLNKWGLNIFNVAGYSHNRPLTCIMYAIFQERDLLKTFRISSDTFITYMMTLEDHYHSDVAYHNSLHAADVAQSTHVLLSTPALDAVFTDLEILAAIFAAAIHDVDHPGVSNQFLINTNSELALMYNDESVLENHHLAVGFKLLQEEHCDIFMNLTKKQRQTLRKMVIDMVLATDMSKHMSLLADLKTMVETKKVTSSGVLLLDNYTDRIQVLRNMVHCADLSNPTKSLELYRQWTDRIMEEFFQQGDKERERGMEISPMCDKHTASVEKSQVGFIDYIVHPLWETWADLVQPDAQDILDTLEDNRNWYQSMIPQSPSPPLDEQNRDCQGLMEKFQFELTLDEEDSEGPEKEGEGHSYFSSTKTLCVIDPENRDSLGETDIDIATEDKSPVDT
In short: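 ACTOne HEK293 cells carry a modified cAMP-gated CNG channel and express endogenous PDE4; plated 1000 cells/well, compounds up to 22.9 uM final. Membrane-potential dye fluorescence (ex 535/em 590) was read; parental cells received 10 uM forskolin + 100 uM RO 20-1724.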

O=C(O)CCC(=O)c1ccc[nH]1
inactive: Potency [1] > 11.4 µM | activity change, negative = inhibition [2] -0.936% | activity change, negative = inhibition [3] 3.55% | activity, negative = inhibition [4] 3.5% | Potency [5] > 46 µM | Potency [6] > 9.22 µM | Potency [7] | Potency [8]

O=S(=O)(O)n1ccnc1 (tested in a mixture with another compound)
inactive: Potency [1] > 11.4 µM | activity change, negative = inhibition [2] -2.09% | activity change, negative = inhibition [3] 6.55% | activity, negative = inhibition [4] 0.01% | Potency [5] > 46 µM | Potency [6] > 9.22 µM | Potency [7] | Potency [8]

O=C1c2ccccc2C(=O)N1c1ccc(Cc2ccc(N3C(=O)c4ccccc4C3=O)cc2)cc1
inactive: Potency [1] > 11.4 µM | activity change, negative = inhibition [2] -0.978% | activity change, negative = inhibition [3] 8.54% | activity, negative = inhibition [4] -2.37% | Potency [5] > 46 µM | Potency [6] > 9.22 µM | Potency [7] | Potency [8]

O=C(O)CCCCn1cnc2c(=S)nc[nH]c21
inactive: Potency [1] > 11.4 µM | activity change, negative = inhibition [2] 8.11% | activity change, negative = inhibition [3] 5.86% | activity, negative = inhibition [4] 6.11% | Potency [5] > 46 µM | Potency [6] > 9.22 µM | Potency [7] | Potency [8]

O=C(O)CN(CC(=O)O)c1ccccc1
inactive: Potency [1] > 11.4 µM | activity change, negative = inhibition [2] 7.7% | activity change, negative = inhibition [3] 8.14% | activity, negative = inhibition [4] 13.6% | Potency [5] > 46 µM | Potency [6] > 9.22 µM | Potency [7] | Potency [8]

CO[C@@H]1/C=C\O[C@]2(C)Oc3c(C)c(O)c4c(O)c(c(CN(C)C)c(O)c4c3C2=O)NC(=O)/C(C)=C\C=C[C@@H](C)[C@@H](O)[C@H](C)[C@@H](O)[C@H](C)[C@H](OC(C)=O)[C@@H]1C
inactive: Potency [1] > 11.4 µM | activity change, negative = inhibition [2] -3.25% | activity change, negative = inhibition [3] 17.6% | activity, negative = inhibition [4] -2.18% | Potency [5] > 46 µM | Potency [6] > 9.22 µM | Potency [7] | Potency [8]

Nc1ccc(Cc2ccc(N)c(C(=O)O)c2)cc1C(=O)O
inactive: Potency [1] > 11.4 µM | activity change, negative = inhibition [2] 12.6% | activity change, negative = inhibition [3] 16.6% | activity, negative = inhibition [4] 1.75% | Potency [5] > 46 µM | Potency [6] > 9.22 µM | Potency [7] | Potency [8]

O=c1ccc(-c2ccccc2)n[nH]1
inactive: Potency [1] > 11.4 µM | activity change, negative = inhibition [2] 1.12% | activity change, negative = inhibition [3] -2.18% | activity, negative = inhibition [4] -3.27% | Potency [5] > 46 µM | Potency [6] > 9.22 µM | Potency [7] | Potency [8]

CC(C)C1=C[C@@]23CC[C@@H]4[C@](C)(CCC[C@@]4(C)C(=O)O)[C@@H]2C[C@@H]1[C@@H](C(=O)O)[C@@H]3C(=O)O
inactive: Potency [1] > 11.4 µM | activity change, negative = inhibition [2] 1.99% | activity change, negative = inhibition [3] 4.67% | activity, negative = inhibition [4] 5.23% | Potency [5] > 46 µM | Potency [6] > 9.22 µM | Potency [7] | Potency [8]

Cc1ccn2c(CCc3nnc4cc(C)ccn34)nnc2c1
inactive: Potency [1] > 11.4 µM | activity change, negative = inhibition [2] 2.24% | activity change, negative = inhibition [3] 11% | activity, negative = inhibition [4] -6.72% | Potency [5] > 46 µM | Potency [6] > 9.22 µM | Potency [7] | Potency [8]

COCCn1c(=O)cnc2cnc(N3CCNCC3)nc21
inactive: Potency [1] > 11.4 µM | activity change, negative = inhibition [2] -9.65% | activity change, negative = inhibition [3] -7.03% | activity, negative = inhibition [4] -2.85% | Potency [5] > 9.22 µM | Potency [6] > 46 µM | Potency [7] | Potency [8]

NNC(=O)CS(=O)(=O)Nc1ncccn1
inactive: Potency [1] > 11.4 µM | activity change, negative = inhibition [2] -0.0437% | activity change, negative = inhibition [3] 3.94% | activity, negative = inhibition [4] -3.75% | Potency [5] > 46 µM | Potency [6] > 9.22 µM | Potency [7] | Potency [8]

CN(C)Cc1cc(C(C)(C)C)cc(CNC2CCCCC2)c1O
inactive: Potency [1] > 11.4 µM | activity change, negative = inhibition [2] -6.47% | activity change, negative = inhibition [3] -20.6% | activity, negative = inhibition [4] 7.16% | Potency [5] > 46 µM | Potency [6] > 9.22 µM | Potency [7] | Potency [8]

CC(=O)Nc1nc2ncc(C=O)nc2c(=O)[nH]1
inactive: Potency [1] > 11.4 µM | activity change, negative = inhibition [2] -2.43% | activity change, negative = inhibition [3] 17.3% | activity, negative = inhibition [4] 5.76% | Potency [5] > 46 µM | Potency [6] > 9.22 µM | Potency [7] | Potency [8]

O=S(=O)(c1ccc2ccccc2c1)N1CCN(S(=O)(=O)c2ccc3ccccc3c2)CC1
inactive: Potency [1] > 11.4 µM | activity change, negative = inhibition [2] -2.95% | activity change, negative = inhibition [3] -5.78% | activity, negative = inhibition [4] 0.106% | Potency [5] > 46 µM | Potency [6] > 9.22 µM | Potency [7] | Potency [8]

O=C1OC(c2ccc(O)c(-c3ccccc3)c2)(c2ccc(O)c(-c3ccccc3)c2)c2c(Cl)c(Cl)c(Cl)c(Cl)c21
inactive: Potency [1] > 11.4 µM | activity change, negative = inhibition [2] 10.7% | activity change, negative = inhibition [3] 19.3% | activity, negative = inhibition [4] 5.56% | Potency [5] > 46 µM | Potency [6] > 9.22 µM | Potency [7] | Potency [8]
